# KB-V1 MDR tox: kills drug-selected multidrug resistant KB-V1 cells. KB-V1 MDR cells viability, CellTiter-Glo, 72 h. Potency, µM (doses to about 46.1 µM), actives largely listed as cytotoxic. 3.4% of 400,000 active; also: nearly all actives have a fitted effect of over 60% in size
#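 KB-V1 MDR subline cells in DMEM (phenol-red free, 10% FBS) exposed to compounds in qHTS concentration series for 72 h at 37 degrees C. Viability read by CellTiter-Glo luminescence; concentration-effect curves fitted after normalization and correction.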
# KB-3-1 tox: KB-3-1 parental cell cytotoxicity. 1.4% of 400,000 active. KB-3-1 viability, CellTiter-Glo ATP luminescence, 72 h. AID 1347075. Potency, µM (highest dose often 46.1 µM), most hits filed as cytotoxic; also: nearly all actives have a fitted effect of over 60% in size
#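 KB-3-1 parental drug-naive adenocarcinoma cells in DMEM/10% FBS, incubated 72 h at 37 C with pin-transferred compounds across a concentration series. Viability by CellTiter-Glo luminescence; concentration-response curves fitted after normalization.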
# HT1080 IDH1KD tx: kills HT-1080 cells with IDH1 knockdown; HT-1080 IDH1 knockdown viability, ATP luminescence, 48 h; Potency, µM (series often up to 46.1 µM), inactives show top-dose activity, negative = toxicity, actives largely listed as cytotoxic; 2% of 360,000 active;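 also: 0% = DMSO wells and -100% = cell-free medium wells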
#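 Cytotoxicity counter-line: IDH1KD HT-1080, 48 h, CellTiter-Glo. Curves classed by r2, magnitude and activity.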
# TDP1 cell CPT: DT40-hTDP1 cell growth loss with CPT | 12% of 420,000 active | AID 686979 | Potency, µM (titrated, usually from 46.2 µM), for the others: top-dose activity change, negative = growth inhibition, hits mostly inhibitors | chicken DT40 Tdp1-/-;hTDP1 cells + 20 nM CPT, ATP luminescence, 48 h; also: nearly all actives have a fitted effect of over 55% in size
#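 Chicken DT40 Tdp1-/- cells complemented with human TDP1, 400 cells/well, exposed to compounds plus 20 nM camptothecin for at least 48 h at 37 C; viability read as ATP content by CellTiter-Glo luminescence.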
# HT1080-NT tox: kills 2HG-producing HT-1080-NT fibrosarcoma cells | HT-1080-NT fibrosarcoma viability, CellTiter-Glo ATP luminescence, 48 h | Potency, µM (series often up to 46.1 µM), without a hit: at the highest dose activity, negative = less viability, hits mostly cytotoxic | 1.6% of 360,000 active | AID 686970;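 also: NT is the 2HG producing partner of a matched IDH1 knockdown line; 0% = DMSO-treated cells and -100% = media-only wells without cells; nearly all actives have a fitted effect of over 55% in size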
#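 A 48-hour cytotoxicity screen used HT-1080-NT cells plated 2 hours before compound delivery. ATP-based CellTiter-Glo luminescence measured viability, normalized to DMSO and no-cell controls.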
# TDP1 cell noCPT: qHTS for Inhibitors of human tyrosyl-DNA phosphodiesterase 1 (TDP1): qHTS in cells in absence of CPT. DT40 Tdp1-/- hTDP1 cells, no CPT, ATP luminescence, 48 h. Potency, µM (top dose mostly 46.2 µM), for inactives: at the top dose activity change, negative = growth inhibition, hits mostly inhibitors. 15% of 420,000 active. AID 686978, 2013; also: nearly all actives have a fitted effect of over 55% in size
#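 Readout: luminescence from CellTiter-Glo after 30 min in the dark at RT. Cells: DT40 Tdp1-/- with stable hTDP1, 400/well. Exposure: compounds alone, ≥48 hr, 37 °C.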
# * marks the source's active call; other numbers are inactive results; i = inactive; ? = inconclusive; · = no result shown. A selection: hits, their analogues and other compounds. The true share with any hit is near 19%. Calls follow the shape of the dose curve; as a rule, active = well fitted curve in the direction sought with a large enough effect; inconclusive = small, poorly fitted or top-dose-only effect, or another doubt; inactive = no such curve, though single readings can be large; an effect the other way counts as inactive or inconclusive. Unless noted, % is scaled to controls: 0 for no effect and ±100 for the full control effect; potency is read from the fitted curve at half-maximal effect.
SMILES,KB-V1 MDR tox,KB-3-1 tox,HT1080 IDH1KD tx,TDP1 cell CPT,HT1080-NT tox,TDP1 cell noCPT
CCOC(=O)c1c(NC(=O)c2ccc(S(=O)(=O)N3CCCC(C)C3)cc2)sc2c1CC(C)(C)NC2(C)C (stereo not drawn),i,i,·,16.4µM*,·,20.6µM*
COc1cc2c(cc1OC)CN(c1ccc(C(N)=O)cc1[N+](=O)[O-])CC2,i,i,-13.8%,?,-18.6%,?
COc1cc(OC)cc(-c2cc3nc(C)c(CCC(=O)Nc4nc(C)cs4)c(C)n3n2)c1,i,i,1.5%,18.4µM*,0.0%,10.3µM*
CCOC(=O)c1c(NC(=O)c2nc(S(C)(=O)=O)ncc2Cl)sc(C(C)=O)c1C,·,·,·,0.581µM*,·,0.92µM*
Cc1cccc(Nc2nnc(-c3ccc(C)c(S(=O)(=O)N4CCN(C)CC4)c3)c3ccccc23)c1,·,·,·,20.6µM*,·,?
Nc1ccc(-c2nc3c(Cl)cc(N)cc3[nH]2)cc1,i,i,-12.9%,5.8µM*,2.4%,7.31µM*
CC(C)C[C@H](NC(=O)c1nc[nH]c1C(=O)NCc1ccc(CNC(=O)OC(C)(C)C)cc1)C(=O)OC(C)(C)C,?,i,?,25.9µM*,-10.7%,16.4µM*
O=[N+]([O-])c1cc(-c2ccc(/C=N/c3nc4ccccn4c3-c3ccco3)o2)ccc1Cl,?,i,-18.7%,?,-2.8%,23.1µM*
CCOc1ccc(NC(=O)N2CCN(S(=O)(=O)c3ccc4c(ccn4C)c3)CC2)cc1,i,i,·,·,·,·
COC(=O)c1c(C)[nH]c(C(=O)OCC(=O)c2ccc(C)s2)c1C,i,i,-7.4%,?,-23.5%,?
O=C(C[n+]1cc(Br)cc(Br)c1)c1ccc2ccccc2c1,i,i,·,-24.4%,·,?
O=C(NC1CC1)c1cc(-c2ccc(Br)cc2)nc2ccccc12,i,i,-0.2%,?,6.5%,14.6µM*
CCOCCCNC(=O)C(c1ccc(C)cc1)N(Cc1cccs1)C(=O)c1ccc(NC(C)=O)cc1 (stereo not drawn),i,i,·,20.6µM*,·,18.4µM*
CCOC(=O)C1(Cc2ccc(OC)cc2)CCN(C(=O)c2ccc3[nH]ccc3c2)CC1,i,?,25.9µM*,9.2µM*,13µM*,7.31µM*
CCN(CC)C(=O)CSc1nc2c(sc(=S)n2-c2ccccc2)c(=O)n1Cc1ccco1,?,?,-2.9%,23.1µM*,-17.6%,?
COC(=O)c1sccc1S(=O)(=O)N(CC(=O)NCc1ccccc1)c1ccccc1,i,i,·,-13.2%,·,?
CCOc1ccc(-n2c(SCC(=O)NC)nnc2-c2ccco2)cc1,i,i,-1.2%,7.9%,2.9%,-2.1%
Cc1ccc(Nc2c(-c3ccccn3)nc3cccc(C)n23)cc1,6.51µM*,5.17µM*,7.31µM*,2.59µM*,11.6µM*,2.06µM*
Cc1cc(NC(=O)CSc2nc3cc(C(=O)NCCCOC(C)C)ccc3c(=O)n2Cc2ccco2)no1,i,?,-1.5%,18.4µM*,-2.7%,?
CC1CCN(C(=O)c2cc(S(=O)(=O)N3CCCCC3)c[nH]2)CC1,i,i,6.7%,-29.2%,-0.8%,?
Cc1cccc(NC(=O)c2c(Br)sc3c2CCCC3)c1,i,i,·,?,·,23.1µM*
CCOc1ccc(-c2cc(C(=O)N/N=C/c3cccnc3)c3ccccc3n2)cc1,?,8.2µM*,?,2.31µM*,?,1.84µM*
O=C(c1ccc2c(c1)N(Cc1ccc(Cl)cc1)C(=O)c1ccccc1S2=O)N1CCN(c2ccccc2F)CC1 (stereo not drawn),i,i,·,23.1µM*,·,20.6µM*
CCN(CC)CCSc1nnc2c3cc(F)ccc3n(C)c2n1,i,i,·,-22.7%,·,?
Cc1nc2cc(-c3cccc(F)c3)nn2c(C)c1CCC(=O)NC(C)c1ccccc1 (stereo not drawn),i,i,·,?,·,?
SMILES,KB-V1 MDR tox,KB-3-1 tox,HT1080 IDH1KD tx,TDP1 cell CPT,HT1080-NT tox,TDP1 cell noCPT
Cc1cc(C)n(-c2ccc(C(=O)OCC(=O)N3CCN(c4ccccc4)CC3)cc2)n1,i,i,9.9%,-27.9%,7.9%,?
COc1cccc(-c2cnc3c(NC=O)cc(-c4ccncc4)cn23)c1,?,i,-19.0%,18.4µM*,-19.1%,4.61µM*
CCOc1ccc(C(=O)NCCc2sc(-c3ccc(OC)c(OC)c3)nc2C)cc1,?,i,·,·,·,·
O=C(CN1C(=O)NC2(CCOc3ccccc32)C1=O)c1ccc(F)cc1 (stereo not drawn),i,i,-1.9%,4.1%,-0.9%,-8.4%
CC(C)(C)OC(=O)N1CCc2nc(N3CCN(c4ncccn4)CC3)ncc2C1,i,i,·,-10.6%,·,-26.2%
NC1=NC[C@H](c2ccccc2)N1CCCCC1CCCCC1,i,?,-10.4%,5.17µM*,-9.1%,7.31µM*
C/C(CC(=O)Nc1ccccc1C#N)=N\NC(=O)c1ccncc1,i,i,12.5%,27.3%,8.4%,7.3%
COc1ccc(NC(=O)CC2C(=O)N(c3cccc(C)c3)C(=O)N2Cc2cccnc2)cc1 (stereo not drawn),·,·,·,?,·,-17.7%
Cc1cc(C)c(C(=O)N2CCCC(N3CCN(c4cccc(C(F)(F)F)c4)CC3)C2)o1 (stereo not drawn),i,?,?,20.6µM*,-17.5%,8.2µM*
Cc1ccc(N2CCN(C(C(=O)Nc3c(C)cccc3C)c3cc4ccccc4o3)CC2)cc1 (stereo not drawn),?,i,3.3%,13µM*,-0.3%,13µM*
CCOCCCn1c(SCC(=O)Nc2cccc(OC)c2)nc2ccccc2c1=O,?,i,-6.0%,?,9.3%,?
Cc1ccccc1-c1nc(S(=O)(=O)c2ccccc2)c(N2CCCC2)o1,i,i,-11.8%,?,3.7%,?
COc1ccc(C)cc1N/C(N)=N/c1nc(C)cc(C)n1,?,i,-19.9%,20.6µM*,0.0%,16.4µM*
O=C1C[C@H]2C=CCc3cccc(c32)CN1Cc1ccc(Cl)cc1,18.4µM*,i,·,?,·,12.6µM*
CCN(CC)CCN(C(=O)c1ccc2c(c1)OCCO2)c1nc2cc3c(cc2s1)OCO3,i,i,-2.3%,-25.3%,0.3%,-14.5%

# Screens deposited in PubChem BioAssay by National Center for Advancing Translational Sciences (NCATS).
